Among the data in publication PMC7862700, “An all-to-all approach to the identification of sequence-specific readers for epigenetic DNA modifications on cytosine” are binding signal values, retold here.

What all share (test): DAPPL (digital affinity profiling via proximity ligation, sequencing); 10 mM Tris-HCl pH 7.5, 50 mM NaCl, 1 mM DTT, 4% glycerol, room temperature, 30 min; GST-TFs on glutathione beads, 16-mer random dsDNA library, 0.1% formaldehyde crosslink after washing; high values mean tight binding
Conditions in all cases: protein: recombinant; tags: N-terminal GST; dsDNA, one strand shown

One experiment has as its target T1, FLI1 (Homo sapiens, UniProt Q01543 1-452).
T1 sequence: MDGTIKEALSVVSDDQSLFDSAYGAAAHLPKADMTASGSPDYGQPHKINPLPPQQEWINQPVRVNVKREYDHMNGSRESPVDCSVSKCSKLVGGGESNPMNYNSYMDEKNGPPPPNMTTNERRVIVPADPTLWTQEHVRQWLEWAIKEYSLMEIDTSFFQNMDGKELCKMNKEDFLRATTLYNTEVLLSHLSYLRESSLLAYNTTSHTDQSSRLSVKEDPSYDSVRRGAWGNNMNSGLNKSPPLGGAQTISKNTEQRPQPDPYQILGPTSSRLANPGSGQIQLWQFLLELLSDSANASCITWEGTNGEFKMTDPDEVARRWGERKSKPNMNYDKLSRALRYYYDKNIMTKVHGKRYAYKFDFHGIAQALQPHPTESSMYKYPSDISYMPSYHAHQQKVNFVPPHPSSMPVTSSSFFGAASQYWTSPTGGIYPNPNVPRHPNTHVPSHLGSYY
Summed up:
(§1)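 Pools of DNA-barcoded human transcription factors, expressed in yeast as GST fusions on glutathione beads and combined with a tag-only sample, were incubated with 200 nmole of a 16-mer random double-stranded DNA library. Incubation took 30 min at room temperature in Tris/NaCl/DTT/glycerol buffer and was followed by washing, 0.1% formaldehyde crosslinking, proximity ligation (BsaI/T4 ligase, 1 h, 37 °C), PCR amplification and sequencing on an Illumina NextSeq500. Binding signal is the ratio of a hexamer's read frequency for a factor to its frequency for the tag-only sample.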

For another experiment, the target named is T2, ELK1 (Homo sapiens, UniProt P19419 1-428).
T2 sequence: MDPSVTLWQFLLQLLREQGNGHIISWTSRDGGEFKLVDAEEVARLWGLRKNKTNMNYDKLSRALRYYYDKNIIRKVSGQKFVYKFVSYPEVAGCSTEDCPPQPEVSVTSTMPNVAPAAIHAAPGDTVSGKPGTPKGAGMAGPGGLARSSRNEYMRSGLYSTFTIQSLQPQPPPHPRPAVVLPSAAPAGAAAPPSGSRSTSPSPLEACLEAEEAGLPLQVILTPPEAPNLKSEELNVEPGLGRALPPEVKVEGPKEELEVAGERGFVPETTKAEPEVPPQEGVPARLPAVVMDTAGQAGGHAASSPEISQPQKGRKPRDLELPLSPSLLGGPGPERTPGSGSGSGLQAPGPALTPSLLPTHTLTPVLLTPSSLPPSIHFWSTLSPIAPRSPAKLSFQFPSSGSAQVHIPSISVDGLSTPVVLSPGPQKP
In short, it runs like this:
as §1

For a further experiment, the target named is T3, GABPA (Homo sapiens, UniProt Q06546 1-454).
T3 sequence: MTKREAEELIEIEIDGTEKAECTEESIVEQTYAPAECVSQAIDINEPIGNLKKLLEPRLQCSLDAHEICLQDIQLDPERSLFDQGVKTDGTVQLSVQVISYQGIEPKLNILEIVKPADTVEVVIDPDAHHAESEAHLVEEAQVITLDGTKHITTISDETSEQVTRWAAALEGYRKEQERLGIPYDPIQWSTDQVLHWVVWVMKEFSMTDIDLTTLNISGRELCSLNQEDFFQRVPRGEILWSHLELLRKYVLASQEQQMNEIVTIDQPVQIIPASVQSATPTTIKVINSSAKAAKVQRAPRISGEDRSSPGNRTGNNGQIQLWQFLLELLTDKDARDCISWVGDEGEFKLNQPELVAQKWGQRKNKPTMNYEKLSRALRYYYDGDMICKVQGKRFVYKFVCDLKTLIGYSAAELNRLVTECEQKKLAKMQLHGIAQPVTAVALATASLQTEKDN
In short, it runs like this:
as §1

The target of the next experiment is T4, ERG (Homo sapiens, UniProt P11308 1-479).
T4 sequence: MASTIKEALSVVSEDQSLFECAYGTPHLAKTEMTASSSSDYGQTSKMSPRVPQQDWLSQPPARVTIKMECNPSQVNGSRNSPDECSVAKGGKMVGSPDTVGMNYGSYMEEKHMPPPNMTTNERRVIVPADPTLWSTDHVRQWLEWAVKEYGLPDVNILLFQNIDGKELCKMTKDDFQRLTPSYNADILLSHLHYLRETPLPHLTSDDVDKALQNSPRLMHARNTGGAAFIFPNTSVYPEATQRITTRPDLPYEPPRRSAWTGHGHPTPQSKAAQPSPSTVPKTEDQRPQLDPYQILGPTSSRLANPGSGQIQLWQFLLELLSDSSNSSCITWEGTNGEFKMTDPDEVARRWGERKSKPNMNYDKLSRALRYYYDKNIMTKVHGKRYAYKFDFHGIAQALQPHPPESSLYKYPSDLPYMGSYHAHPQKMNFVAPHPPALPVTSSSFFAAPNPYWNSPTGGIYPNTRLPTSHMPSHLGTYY
In short, it runs like this:
as §1

The target of a further experiment is ELF1 (Homo sapiens, UniProt P32519 1-619). Summed up:
as §1

The next experiment has as its target T5, EHF (Homo sapiens, UniProt Q9NZC4 1-300).
T5 sequence: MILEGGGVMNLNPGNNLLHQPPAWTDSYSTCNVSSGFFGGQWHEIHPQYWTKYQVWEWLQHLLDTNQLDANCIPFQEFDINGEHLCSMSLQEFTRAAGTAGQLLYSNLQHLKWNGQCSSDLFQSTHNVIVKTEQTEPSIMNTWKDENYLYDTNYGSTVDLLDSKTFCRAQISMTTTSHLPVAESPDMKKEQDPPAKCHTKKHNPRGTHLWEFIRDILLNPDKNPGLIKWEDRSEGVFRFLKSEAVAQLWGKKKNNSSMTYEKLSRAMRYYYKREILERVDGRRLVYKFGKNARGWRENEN
Summed up:
as §1

A further experiment has as its target SPI1 (Homo sapiens, UniProt P17947 1-270). In short, it runs like this: as §1
The target of a further experiment is SPIB (Homo sapiens, UniProt Q01892 1-262). In short, it runs like this: as §1
The target of the next experiment is T6, ELK3 (Homo sapiens, UniProt P41970 1-407).
T6 sequence: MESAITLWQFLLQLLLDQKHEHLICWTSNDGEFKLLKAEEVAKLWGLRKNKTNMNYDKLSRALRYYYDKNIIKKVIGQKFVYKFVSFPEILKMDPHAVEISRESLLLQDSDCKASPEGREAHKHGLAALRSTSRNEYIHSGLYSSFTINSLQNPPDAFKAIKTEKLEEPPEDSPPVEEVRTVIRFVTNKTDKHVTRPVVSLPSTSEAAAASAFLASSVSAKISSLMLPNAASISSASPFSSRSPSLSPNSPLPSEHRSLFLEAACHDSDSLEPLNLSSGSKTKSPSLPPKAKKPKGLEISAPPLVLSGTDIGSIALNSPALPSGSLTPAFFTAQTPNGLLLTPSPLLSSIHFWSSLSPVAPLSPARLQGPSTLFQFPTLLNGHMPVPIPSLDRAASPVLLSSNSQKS
Summed up: as §1

Chain of SPIB (Q01892 whole entry): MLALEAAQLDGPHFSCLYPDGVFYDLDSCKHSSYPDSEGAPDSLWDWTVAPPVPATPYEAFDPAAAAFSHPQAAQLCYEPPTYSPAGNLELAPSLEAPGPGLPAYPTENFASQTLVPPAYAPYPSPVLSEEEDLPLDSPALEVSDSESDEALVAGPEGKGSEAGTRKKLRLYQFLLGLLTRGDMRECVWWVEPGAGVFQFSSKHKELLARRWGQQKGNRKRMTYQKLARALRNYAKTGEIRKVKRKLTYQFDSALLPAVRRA
Chain of ELF1 (P32519 whole entry): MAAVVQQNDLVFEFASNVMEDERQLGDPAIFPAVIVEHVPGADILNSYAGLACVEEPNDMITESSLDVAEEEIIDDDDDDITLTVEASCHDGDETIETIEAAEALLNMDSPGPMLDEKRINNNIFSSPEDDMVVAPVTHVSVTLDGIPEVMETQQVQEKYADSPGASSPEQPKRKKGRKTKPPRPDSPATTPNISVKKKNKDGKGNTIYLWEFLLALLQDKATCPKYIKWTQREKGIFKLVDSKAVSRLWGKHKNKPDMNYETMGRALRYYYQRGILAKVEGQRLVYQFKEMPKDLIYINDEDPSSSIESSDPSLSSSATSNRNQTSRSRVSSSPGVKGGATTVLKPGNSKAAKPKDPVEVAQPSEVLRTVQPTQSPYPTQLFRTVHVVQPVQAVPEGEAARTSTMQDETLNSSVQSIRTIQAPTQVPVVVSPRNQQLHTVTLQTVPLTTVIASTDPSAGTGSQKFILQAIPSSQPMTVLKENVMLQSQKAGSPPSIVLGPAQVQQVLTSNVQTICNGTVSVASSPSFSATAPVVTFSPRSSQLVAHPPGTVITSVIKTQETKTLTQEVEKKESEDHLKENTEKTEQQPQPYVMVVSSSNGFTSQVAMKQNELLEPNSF

On to TAGCTA, for which the binding signal with FLI1 is 1.22 fold enrichment (6-mer frequency, TF over GST control); in the experiment with ELK1 it was 1.24 fold enrichment (6-mer frequency, TF over GST control); with GABPA, 1.21 fold enrichment (6-mer frequency, TF over GST control); with ERG, 1.22 fold enrichment (6-mer frequency, TF over GST control); with ELF1, 1.25 fold enrichment (6-mer frequency, TF over GST control); in the experiment with EHF, 1.22 fold enrichment (6-mer frequency, TF over GST control). For the same sequence, the binding signal with SPI1 is 1.2 fold enrichment (6-mer frequency, TF over GST control); with SPIB, 1.22 fold enrichment (6-mer frequency, TF over GST control); with ELK3 it was 1.29 fold enrichment (6-mer frequency, TF over GST control).
Regarding AGGTCT, the binding signal in the experiment with FLI1 is 1.31 fold enrichment (6-mer frequency, TF over GST control); with ELK1, 1.17 fold enrichment (6-mer frequency, TF over GST control); in the experiment with GABPA, 1.16 fold enrichment (6-mer frequency, TF over GST control); with ERG it was 1.15 fold enrichment (6-mer frequency, TF over GST control); with ELF1 it was 1.22 fold enrichment (6-mer frequency, TF over GST control); in the experiment with EHF it was 1.19 fold enrichment (6-mer frequency, TF over GST control). Further, the binding signal in the experiment with SPI1 was 1.11 fold enrichment (6-mer frequency, TF over GST control); with SPIB, 1.22 fold enrichment (6-mer frequency, TF over GST control); with ELK3, 1.3 fold enrichment (6-mer frequency, TF over GST control).
As to TTGAAT, the binding signal with FLI1 was 1.11 fold enrichment (6-mer frequency, TF over GST control); with ELK1, 1.08 fold enrichment (6-mer frequency, TF over GST control); with GABPA it was 1.15 fold enrichment (6-mer frequency, TF over GST control); with ERG it was 1.1 fold enrichment (6-mer frequency, TF over GST control); in the experiment with ELF1, 1.12 fold enrichment (6-mer frequency, TF over GST control); with EHF it was 1.11 fold enrichment (6-mer frequency, TF over GST control). In addition, the binding signal with SPI1 is 1.12 fold enrichment (6-mer frequency, TF over GST control); with SPIB, 1.03 fold enrichment (6-mer frequency, TF over GST control); in the experiment with ELK3, 1.04 fold enrichment (6-mer frequency, TF over GST control).
Consider TAACTA, for which the binding signal with FLI1 is 1.36 fold enrichment (6-mer frequency, TF over GST control); with ELK1, 1.29 fold enrichment (6-mer frequency, TF over GST control); with GABPA it was 1.46 fold enrichment (6-mer frequency, TF over GST control); with ERG, 1.42 fold enrichment (6-mer frequency, TF over GST control); with ELF1, 1.32 fold enrichment (6-mer frequency, TF over GST control); with EHF, 1.27 fold enrichment (6-mer frequency, TF over GST control). In addition, the binding signal with SPI1 is 1.3 fold enrichment (6-mer frequency, TF over GST control); in the experiment with SPIB, 1.35 fold enrichment (6-mer frequency, TF over GST control); with ELK3, 1.32 fold enrichment (6-mer frequency, TF over GST control).
Regarding TTTGCG, the binding signal is 1.27 fold enrichment (6-mer frequency, TF over GST control) with FLI1; 1.29 fold enrichment (6-mer frequency, TF over GST control) with ELK1; 1.26 fold enrichment (6-mer frequency, TF over GST control) with GABPA; 1.14 fold enrichment (6-mer frequency, TF over GST control) with ERG; 1.27 fold enrichment (6-mer frequency, TF over GST control) in the experiment with ELF1; 1.19 fold enrichment (6-mer frequency, TF over GST control) with EHF. The binding signal with SPI1 was 1.32 fold enrichment (6-mer frequency, TF over GST control); with SPIB, 1.19 fold enrichment (6-mer frequency, TF over GST control); in the experiment with ELK3, 1.11 fold enrichment (6-mer frequency, TF over GST control).
With GGTATT, the binding signal was 1.2 fold enrichment (6-mer frequency, TF over GST control) with FLI1; 1.17 fold enrichment (6-mer frequency, TF over GST control) with ELK1; 1.23 fold enrichment (6-mer frequency, TF over GST control) with GABPA; 1.24 fold enrichment (6-mer frequency, TF over GST control) with ERG; 1.18 fold enrichment (6-mer frequency, TF over GST control) in the experiment with ELF1; 1.19 fold enrichment (6-mer frequency, TF over GST control) in the experiment with EHF. Moreover, the binding signal is 1.16 fold enrichment (6-mer frequency, TF over GST control) with SPI1; 1.2 fold enrichment (6-mer frequency, TF over GST control) in the experiment with SPIB; 1.15 fold enrichment (6-mer frequency, TF over GST control) with ELK3.
For ATAGAA, the binding signal with FLI1 is 1.02 fold enrichment (6-mer frequency, TF over GST control); with ELK1, 1.04 fold enrichment (6-mer frequency, TF over GST control); with GABPA it was 1.04 fold enrichment (6-mer frequency, TF over GST control); in the experiment with ERG it was 1.06 fold enrichment (6-mer frequency, TF over GST control); in the experiment with ELF1 it was 1.05 fold enrichment (6-mer frequency, TF over GST control); with EHF, 1.07 fold enrichment (6-mer frequency, TF over GST control). The binding signal was 1.16 fold enrichment (6-mer frequency, TF over GST control) in the experiment with SPI1; 1.08 fold enrichment (6-mer frequency, TF over GST control) in the experiment with SPIB; 1.13 fold enrichment (6-mer frequency, TF over GST control) with ELK3.
With GTCTCA, the binding signal with FLI1 was 1.34 fold enrichment (6-mer frequency, TF over GST control); with ELK1 it was 1.32 fold enrichment (6-mer frequency, TF over GST control); with GABPA, 1.35 fold enrichment (6-mer frequency, TF over GST control); with ERG, 1.36 fold enrichment (6-mer frequency, TF over GST control); with ELF1, 1.41 fold enrichment (6-mer frequency, TF over GST control); in the experiment with EHF, 1.32 fold enrichment (6-mer frequency, TF over GST control). For the same sequence, the binding signal was 1.39 fold enrichment (6-mer frequency, TF over GST control) with SPI1; 1.41 fold enrichment (6-mer frequency, TF over GST control) in the experiment with SPIB; 1.32 fold enrichment (6-mer frequency, TF over GST control) with ELK3.
